Our source for the binding signal values is PMC9911399, “Two distinct binding modes provide the RNA-binding protein RbFox with extraordinary sequence specificity”.

Numbering of substitutions follows the chain as printed; changes in the protein carry UniProt numbers. The full ranking holds about 16,000 sequences; the median of “ka relative to ugcaugu” is about 0.0091, and the highest 2% start at about 0.032. What follows is part of a selection rich in the highest values, with near analogues and random picks from the rest.

The chains are these.
B1: UUUCUAU (DNA:RNA)
RNA: GGGAGACCGGAAUUCAGAUUGUCCUUUCUAUUUAAAUCCCGUCGUAGCCACCA
DNA 1: CAATCTGAATTCCGGTCTCCC
DNA 2: TGGTGGCTACGACGGGATT
B2: UGCAUCU (DNA:RNA)
RNA: B1 RNA with U26G, U27C, C28A, A30C
DNA 1: CAATCTGAATTCCGGTCTCCC
DNA 2: TGGTGGCTACGACGGGATT
B3: AUCCGAU (DNA:RNA)
RNA: B1 RNA with U25A, U27C, U29G
DNA 1: CAATCTGAATTCCGGTCTCCC
DNA 2: TGGTGGCTACGACGGGATT
B4: ACAACUC (DNA:RNA)
RNA: GGGAGACCGGAAUUCAGAUUGUCCACAACUCUUAAAUCCCGUCGUAGCCACCA
DNA 1: CAATCTGAATTCCGGTCTCCC
DNA 2: TGGTGGCTACGACGGGATT
B5: GCCAUCC (DNA:RNA)
RNA: B4 RNA with A25G, A27C, C29U, U30C
DNA 1: CAATCTGAATTCCGGTCTCCC
DNA 2: TGGTGGCTACGACGGGATT
B6: CGCUAUU (DNA:RNA)
RNA: B4 RNA with A25C, C26G, A27C, A28U, C29A, C31U
DNA 1: CAATCTGAATTCCGGTCTCCC
DNA 2: TGGTGGCTACGACGGGATT
B7: UAGAUGA (DNA:RNA)
RNA: B1 RNA with U26A, U27G, C28A, A30G, U31A
DNA 1: CAATCTGAATTCCGGTCTCCC
DNA 2: TGGTGGCTACGACGGGATT
B8: UGGGUUG (DNA:RNA)
RNA: B1 RNA with U26G, U27G, C28G, A30U, U31G
DNA 1: CAATCTGAATTCCGGTCTCCC
DNA 2: TGGTGGCTACGACGGGATT
B9: UGGGUUC (DNA:RNA)
RNA: B4 RNA with A25U, C26G, A27G, A28G, C29U
DNA 1: CAATCTGAATTCCGGTCTCCC
DNA 2: TGGTGGCTACGACGGGATT
B10: UGGUUCU (DNA:RNA)
RNA: B1 RNA with U26G, U27G, C28U, A30C
DNA 1: CAATCTGAATTCCGGTCTCCC
DNA 2: TGGTGGCTACGACGGGATT
B11: UGGUUUU (DNA:RNA)
RNA: B1 RNA with U26G, U27G, C28U, A30U
DNA 1: CAATCTGAATTCCGGTCTCCC
DNA 2: TGGTGGCTACGACGGGATT
B12: CCCCUGG (DNA:RNA)
RNA: B1 RNA with U25C, U26C, U27C, A30G, U31G
DNA 1: CAATCTGAATTCCGGTCTCCC
DNA 2: TGGTGGCTACGACGGGATT
B13: UGCUGGG (DNA:RNA)
RNA: B1 RNA with U26G, U27C, C28U, U29G, A30G, U31G
DNA 1: CAATCTGAATTCCGGTCTCCC
DNA 2: TGGTGGCTACGACGGGATT
B14: CUGGGUU (DNA:RNA)
RNA: B1 RNA with U25C, U27G, C28G, U29G, A30U
DNA 1: CAATCTGAATTCCGGTCTCCC
DNA 2: TGGTGGCTACGACGGGATT
B15: CUGGUUC (DNA:RNA)
RNA: B4 RNA with A25C, C26U, A27G, A28G, C29U
DNA 1: CAATCTGAATTCCGGTCTCCC
DNA 2: TGGTGGCTACGACGGGATT
B16: UCCUGGG (DNA:RNA)
RNA: B4 RNA with A25U, A27C, A28U, C29G, U30G, C31G
DNA 1: CAATCTGAATTCCGGTCTCCC
DNA 2: TGGTGGCTACGACGGGATT
B17: UGUUGGG (DNA:RNA)
RNA: B1 RNA with U26G, C28U, U29G, A30G, U31G
DNA 1: CAATCTGAATTCCGGTCTCCC
DNA 2: TGGTGGCTACGACGGGATT
B18: UGGGGGG (DNA:RNA)
RNA: B1 RNA with U26G, U27G, C28G, U29G, A30G, U31G
DNA 1: CAATCTGAATTCCGGTCTCCC
DNA 2: TGGTGGCTACGACGGGATT
B19: UGGGUUU (DNA:RNA)
RNA: B1 RNA with U26G, U27G, C28G, A30U
DNA 1: CAATCTGAATTCCGGTCTCCC
DNA 2: TGGTGGCTACGACGGGATT
B20: AAAUAAA (DNA:RNA)
RNA: B4 RNA with C26A, A28U, C29A, U30A, C31A
DNA 1: CAATCTGAATTCCGGTCTCCC
DNA 2: TGGTGGCTACGACGGGATT
B21: AAAGAGU (DNA:RNA)
RNA: B4 RNA with C26A, A28G, C29A, U30G, C31U
DNA 1: CAATCTGAATTCCGGTCTCCC
DNA 2: TGGTGGCTACGACGGGATT
B22: AGUGGCG (DNA:RNA)
RNA: B4 RNA with C26G, A27U, A28G, C29G, U30C, C31G
DNA 1: CAATCTGAATTCCGGTCTCCC
DNA 2: TGGTGGCTACGACGGGATT
B23: CUCUGUC (DNA:RNA)
RNA: B4 RNA with A25C, C26U, A27C, A28U, C29G
DNA 1: CAATCTGAATTCCGGTCTCCC
DNA 2: TGGTGGCTACGACGGGATT
B24: GUGCGCC (DNA:RNA)
RNA: B1 RNA with U25G, U27G, U29G, A30C, U31C
DNA 1: CAATCTGAATTCCGGTCTCCC
DNA 2: TGGTGGCTACGACGGGATT
B25: CUUACGG (DNA:RNA)
RNA: B4 RNA with A25C, C26U, A27U, U30G, C31G
DNA 1: CAATCTGAATTCCGGTCTCCC
DNA 2: TGGTGGCTACGACGGGATT
B26: UGGUUGG (DNA:RNA)
RNA: B1 RNA with U26G, U27G, C28U, A30G, U31G
DNA 1: CAATCTGAATTCCGGTCTCCC
DNA 2: TGGTGGCTACGACGGGATT
B27: CUGGGGU (DNA:RNA)
RNA: B1 RNA with U25C, U27G, C28G, U29G, A30G
DNA 1: CAATCTGAATTCCGGTCTCCC
DNA 2: TGGTGGCTACGACGGGATT
B28: UGGGGUU (DNA:RNA)
RNA: B1 RNA with U26G, U27G, C28G, U29G, A30U
DNA 1: CAATCTGAATTCCGGTCTCCC
DNA 2: TGGTGGCTACGACGGGATT
B29: CGGUUGC (DNA:RNA)
RNA: B4 RNA with A25C, C26G, A27G, A28U, C29U, U30G
DNA 1: CAATCTGAATTCCGGTCTCCC
DNA 2: TGGTGGCTACGACGGGATT
B30: UGGGGGU (DNA:RNA)
RNA: B1 RNA with U26G, U27G, C28G, U29G, A30G
DNA 1: CAATCTGAATTCCGGTCTCCC
DNA 2: TGGTGGCTACGACGGGATT
B31: UGGUUGC (DNA:RNA)
RNA: B1 RNA with U26G, U27G, C28U, A30G, U31C
DNA 1: CAATCTGAATTCCGGTCTCCC
DNA 2: TGGTGGCTACGACGGGATT

The test deals with T1, RBFOX1 RRM (Homo sapiens, UniProt Q9NWB1 109-208).
T1 sequence: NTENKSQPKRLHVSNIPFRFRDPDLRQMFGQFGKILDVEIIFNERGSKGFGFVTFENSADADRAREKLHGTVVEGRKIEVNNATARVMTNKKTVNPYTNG
In words: EMSA; HiTS-Eq, 1 nM pool, 10 min; buffer printed only for the single-RNA assays: 10 mM Tris pH 7.5, 150 mM NaCl, 3.4 mM EDTA, 0.001% NP-40, 30 C. The following applies: tags: His6 N-terminal (pET28a); label: 5' 32P. Put shortly:
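Purified wild-type or mutant RbFox RRM at increasing concentrations was equilibrated with 1 nM of 5′-radiolabelled RNA carrying 7 randomized nucleotides for 10 min in 50 µL. Unbound RNA was separated by 8% native PAGE and sequenced. Relative association constants came from read-count changes of each RNA species compared with the control reaction, normalised to the cognate motif.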
(In general: Mobility shift assays separate free from complexed probe on a gel.)
With B1, the binding signal was 0.00863 KA relative to UGCAUGU.
As for B2, the binding signal was 0.0208 KA relative to UGCAUGU.
For the molecule B3, the binding signal is 0.00393 KA relative to UGCAUGU.
Take B4: the binding signal is 0.00147 KA relative to UGCAUGU.
Consider B5, for which the binding signal was 0.00701 KA relative to UGCAUGU.
For the molecule B6, the binding signal was 0.00582 KA relative to UGCAUGU.
Consider B7, for which the binding signal is 0.0121 KA relative to UGCAUGU.
With B8, the binding signal is 0.0558 KA relative to UGCAUGU.
As to B9, the binding signal is 0.0352 KA relative to UGCAUGU.
In the case of B10, the binding signal is 0.019 KA relative to UGCAUGU.
Consider B11, for which the binding signal is 0.0278 KA relative to UGCAUGU.
Under B12 stands 0.0109 KA relative to UGCAUGU; under B13, 0.0153 KA relative to UGCAUGU; under B14, 0.0262 KA relative to UGCAUGU.
For B15 the value was 0.0321 KA relative to UGCAUGU; for B16, 0.00619 KA relative to UGCAUGU; for B17, 0.00877 KA relative to UGCAUGU.
For B18 the value was 0.0192 KA relative to UGCAUGU; for B19, 0.0379 KA relative to UGCAUGU; for B20, 0.000652 KA relative to UGCAUGU.
Take B21: the binding signal is 0.00527 KA relative to UGCAUGU.
Consider B22, for which the binding signal is 0.0184 KA relative to UGCAUGU.
With B23, the binding signal is 0.00978 KA relative to UGCAUGU.
Turning to B24, the binding signal is 0.0184 KA relative to UGCAUGU.
On to B25, for which the binding signal was 0.00764 KA relative to UGCAUGU.
On to B26, for which the binding signal was 0.0294 KA relative to UGCAUGU.
Under B27 stands 0.018 KA relative to UGCAUGU; under B28, 0.036 KA relative to UGCAUGU; under B29, 0.0256 KA relative to UGCAUGU.
For B30 the value was 0.0229 KA relative to UGCAUGU.
For B31, the binding signal was 0.0455 KA relative to UGCAUGU.
